Only some compounds are listed: those with a hit (about 10% of all), similar ones and a draw of the others.
G9a block = inhibitors of human histone lysine methyltransferase G9a; Q96KQ7; AID 504332; 8.8% of 350,000 active; G9a H3K9 monomethylation, AlphaScreen, 2 h; Potency, µM (series often up to 102 µM), most hits filed as inhibitors; note: nearly all actives have a fitted effect of over 75% in size
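Enzyme 20 nM + cpd, 15 min RT; add b-H3K9 pep 500 nM / SAM 20 uM; 2 h RT; anti-H3K9me1 Ab 0.5 ug/mL + SA donor / anti-rabbit acceptor beads 20 ug/mL each, 10 min; AlphaScreen read.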
BAZ2B inh = inhibitors of human BAZ2B bromodomain | Q9UIF8 | AlphaScreen BAZ2B-H3K14Ac peptide displacement | Potency, µM (doses to about 114 µM), actives largely listed as inhibitors | 4.4% of 360,000 active | AID 504333; note: nearly all actives have a fitted effect of over 60% in size
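BAZ2B 50 nM plus b-H3(5-23)K14Ac 50 nM, PBS pH 7.4/0.01% Tween-20, 30 min RT; compound added (max 110 uM), 30 min RT; streptavidin donor/Ni-chelate acceptor beads 10 ug/mL final, 20 min dark; AlphaScreen read.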
HP1b chromo inh = blocks HP1-beta chromodomain binding to methylated histone tails | AlphaScreen HP1-beta / biotin-H3K9me3 peptide binding | Potency, µM (highest dose often 114 µM), most hits filed as inhibitors | 0.56% of 390,000 active | AID 540317; note: nearly all actives have a fitted effect of over 70% in size
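Compound inhibition of the preformed complex between 50 nM HP1-beta and 50 nM biotinylated H3K9me3 peptide was read by AlphaScreen. Buffer was PBS pH 7.4 with 0.01% Tween-20. Incubations ran 30 min at room temperature, with 10 ug/mL donor/acceptor beads.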
JMJD2A Tudor inh = JMJD2A Tudor domain (human) inhibition. O75164. AlphaScreen JMJD2A-Tudor / H3K4me3 peptide binding. Potency, µM (highest dose often 114 µM), hits mostly inhibitors. 4.4% of 390,000 active. AID 504339; note: nearly all actives have a fitted effect of over 50% in size
GLS inh = inhibitors of human glutaminase (GLS); O94925; GLS enzymatic activity, qHTS titration; AID 624170; 0.21% of 410,000 active; Potency, µM (titrated, usually from 45.5 µM), actives largely listed as inhibitors
Target sequence (O94925 whole entry, looked up): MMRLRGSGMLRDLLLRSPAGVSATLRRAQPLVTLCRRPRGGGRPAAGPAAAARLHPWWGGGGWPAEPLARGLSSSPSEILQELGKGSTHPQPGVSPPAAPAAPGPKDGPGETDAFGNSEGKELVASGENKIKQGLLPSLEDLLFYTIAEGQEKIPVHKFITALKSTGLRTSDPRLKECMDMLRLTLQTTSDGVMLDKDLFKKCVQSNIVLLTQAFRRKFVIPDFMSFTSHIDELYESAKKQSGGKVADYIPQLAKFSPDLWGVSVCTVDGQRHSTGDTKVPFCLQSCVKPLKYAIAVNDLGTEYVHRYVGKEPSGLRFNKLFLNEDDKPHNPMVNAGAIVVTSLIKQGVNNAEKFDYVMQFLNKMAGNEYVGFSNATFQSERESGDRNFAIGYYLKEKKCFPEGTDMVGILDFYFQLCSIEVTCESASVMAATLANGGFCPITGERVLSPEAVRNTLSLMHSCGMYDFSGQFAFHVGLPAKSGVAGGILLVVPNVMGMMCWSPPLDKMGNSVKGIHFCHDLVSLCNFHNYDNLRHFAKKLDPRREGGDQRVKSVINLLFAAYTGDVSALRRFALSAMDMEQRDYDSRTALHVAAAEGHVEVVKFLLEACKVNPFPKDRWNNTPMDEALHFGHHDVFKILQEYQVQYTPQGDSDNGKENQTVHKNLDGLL
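Coupled fluorescence readout: glutamate oxidase/HRP/Amplex Red detect glutamate formed by hKGA from L-glutamine (1 mM solution added). Buffer 45 mM KH2PO4 pH 8.2, 0.02% Tween-20; reads at t0 and 30 min RT.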
Of the large screens only hits and unclear results are named; the others gave an inactive call; ! = a repeat was not active. Calls come from the whole dose curve; as a rule, active = well fitted curve in the direction sought with a large enough effect; inconclusive = small, poorly fitted or top-dose-only effect, or another doubt; inactive = no such curve, though single readings can be large; an effect the other way counts as inactive or inconclusive.

COCCNC(=S)N(CCc1c(C)[nH]c2ccccc12)Cc1ccco1	G9a block 50µM, BAZ2B inh inconclusive
CCOc1ccc(NC(=O)Nc2cccn(Cc3ccccc3)c2=O)cc1	BAZ2B inh 39.8µM, JMJD2A Tudor inh inconclusive (no result: G9a block)
Cc1cc(O)c(/C=N/c2ccccn2)c(=O)o1	G9a block 14.1µM, BAZ2B inh inconclusive, JMJD2A Tudor inh 79.4µM
c1ccc(CN2CCN(c3nc(NCc4ccco4)c4ccccc4n3)CC2)cc1	G9a block inconclusive, BAZ2B inh 50.1µM, JMJD2A Tudor inh inconclusive
Cc1cc2cc(CN(Cc3ccco3)C(=O)NCc3ccccc3)c(=O)[nH]c2cc1C	G9a block 50.1µM, BAZ2B inh inconclusive
Cn1c(N)c(C(=O)COC(=O)COc2ccc(Cl)cc2Cl)c(=O)n(C)c1=O	none (no result: G9a block, BAZ2B inh)
O=C(c1cccs1)[C@@H]1[C@@H]2C(=O)N(Cc3ccc4c(c3)OCO4)C(=O)[C@@H]2C2c3ccccc3C=CN21 (some centres not stated)	G9a block inconclusive (no result: HP1b chromo inh, JMJD2A Tudor inh, GLS inh)
COc1cccc(C2C(C(=O)c3cccs3)=C(O)C(=O)N2CCN2CCOCC2)c1 (configuration not stated)	none
CN(C)CCCNC(=O)/C(=C\c1ccc(-c2cccc([N+](=O)[O-])c2)o1)NC(=O)c1ccccc1	G9a block 50µM, JMJD2A Tudor inh inconclusive, GLS inh inconclusive
Cc1c(Cl)cccc1Nc1n[nH]c(=S)s1	HP1b chromo inh 50.1µM, JMJD2A Tudor inh 11.2µM (no result: G9a block, BAZ2B inh)
NC(=S)C1COc2ccccc2O1 (configuration not stated)	G9a block 45µM
COc1ccc(-c2n[nH]c(=S)n2N)c(OC)c1	G9a block 6.3µM, HP1b chromo inh inconclusive, JMJD2A Tudor inh 7.1µM (no result: BAZ2B inh)
CCCCOc1ccc(CC(=O)NO)cc1	G9a block 28µM!
Clc1ccc(OCc2cn3cccnc3n2)c2ncccc12	none
COc1ccc(OC)c(-n2c(Cn3c(-c4ccccn4)nc4ccccc43)n[nH]c2=S)c1	G9a block 2.5µM, BAZ2B inh inconclusive, HP1b chromo inh inconclusive, JMJD2A Tudor inh 7.9µM
O=[N+]([O-])c1ccc(S(=O)(=O)NCC(c2cccnc2)N2CCOCC2)cc1 (configuration not stated)	none (no result: BAZ2B inh)
CC(C)NC(=O)C1COc2ccccc2O1 (configuration not stated)	G9a block inconclusive
CC(=O)N1CCCc2cc(S(=O)(=O)Nc3ccc(C)c(C)c3)ccc21	none (no result: G9a block, BAZ2B inh, HP1b chromo inh, GLS inh)
Cc1ccc2c(=O)cc(C(=O)Nc3nc4ccc(Cl)cc4s3)oc2c1C	BAZ2B inh inconclusive, JMJD2A Tudor inh inconclusive
CCOC(=O)C1CCCN(C(=O)c2cc(C#N)cs2)CC1 (configuration not stated)	none (no result: G9a block, BAZ2B inh, HP1b chromo inh, JMJD2A Tudor inh)
COc1ccc(CN2C(=O)/C(=C/c3ccc(-c4ccc(Cl)c(C(=O)O)c4)o3)SC2=S)cc1	G9a block 32µM, BAZ2B inh inconclusive (no result: HP1b chromo inh, JMJD2A Tudor inh, GLS inh)
O=C(O)c1ccc(Cl)c(S(=O)(=O)Nc2ccccc2C(=O)Nc2ccc(Cl)cc2)c1	G9a block inconclusive, GLS inh inconclusive
Cc1cccc(C)c1NC(=O)CC(NCc1ccco1)C(=O)O (configuration not stated)	JMJD2A Tudor inh 20µM
O=C(N1CCOCC1)N1CCN(S(=O)(=O)c2ccc(Cl)cc2)C1	none
Cc1ccc(Nc2c(-c3cccc(Cl)c3)nc3cccc(C)n23)cc1	G9a block inconclusive, BAZ2B inh inconclusive, JMJD2A Tudor inh inconclusive
O=C(Cc1ccccc1)N(Cc1cccnc1)c1nc2c(Cl)cccc2s1	BAZ2B inh inconclusive
CC(=O)N(Cc1ccc(F)cc1)c1cccc(C)c1C	none
CCOC(=O)C1=C(COc2ccccc2)NC(=O)NC1c1ccc(Cl)cc1 (configuration not stated)	none
COC(=O)/C=C1\N/C(=N\c2nc(C)cc(C)n2)N(c2ccc(Cl)cc2)C1=O	JMJD2A Tudor inh 20µM (no result: G9a block)
CC(C)OC(=O)c1cc2c(ccn2-c2ccc(F)cc2)n1CC(=O)N1CCN(C(=O)c2ccco2)CC1	none (no result: G9a block)
O=C(NC(NCc1ccccn1)(C(F)(F)F)C(F)(F)F)c1ccco1	BAZ2B inh 50µM, JMJD2A Tudor inh 0.71µM
COc1cccc(C2=Nc3cccc4cccc(c34)N2)c1	G9a block 16µM, BAZ2B inh 40µM, HP1b chromo inh inconclusive, JMJD2A Tudor inh 50µM, GLS inh 11µM
O=S(=O)(c1ccc2ncsc2c1)N1CCN(c2nc(-c3cccs3)nc3ccccc23)CC1	none (no result: G9a block, BAZ2B inh, GLS inh)

Screening results: PubChem, National Center for Advancing Translational Sciences (NCATS)
